Compound activity (PubChem)
HSP90 inh – inhibitors of HSP90 luciferase refolding in rabbit reticulocyte lysate | luciferase refolding luminescence, 3 h | inhibition, % at 5.6 µM | 0.91% of 290,000 active;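 active = inhibition above the screen-wide mean plus 3 SD, computed separately per campaign, cut at about 16% in these data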;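 also: 0% = DMSO wells and 100% = 60 µM geldanamycin wells; inhibitors lower the luminescence because luciferase stays unfolded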
HSF-1 act – increases HSF-1 driven luciferase reporter signal; NIH3T3-HGL HSF-1 luciferase reporter, MG132, 8 h; 100% = twice DMSO control signal; activation, % at 9 µM; 1.7% of 300,000 active; AID 504408;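 active = mean replicate activation of at least 50% with a set share of replicates each reaching 50%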;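 also: 0% = median of the neutral control wells and 100% = twice that signal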
ARNT-TACC3 inh – disrupts binding between human ARNT and TACC3; Q9Y6A5; AlphaScreen His-ARNT PAS-B/GST-TACC3 binding, luminescence; TACC3 fragment carries E629A point mutation; inhibition, % at 9.99 µM; 0.66% of 390,000 active; AID 623870;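 active = mean inhibition of replicates at least 50% and at least half of replicates each reaching 50%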;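 also: 0% = complete ARNT plus TACC3 wells and 100% = ARNT alone without TACC3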
HIF activator – HIF pathway transcriptional activation; U2OS HRE-luciferase reporter, luminescence; normalized: DMSO 0%, desferrioxamine 100%; activation, % at 7.5 µM (by protocol); 0.32% of 300,000 active; AID 1910;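 active = mean activation of at least 10% of the iron chelator positive control signal, with at least half of replicates also reaching 10%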
HSF1 inhib – HSF1 inhibition | AID 2098 | activity change, negative = inhibition, % at 7.5 µM (by protocol) | 0.77% of 300,000 active | NIH3T3-HGL HSE-luciferase, MG132-induced, luminescence 8 h; stronger effect = lower value;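 active = more than half of replicate wells show activity change below -50%, luminescence cut by over half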;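 also: luciferase reports HSF-1 transcriptional activity via heat shock element; 0% = median of DMSO wells and -100% = zero luminescence signal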
* marks the source's active call; other numbers are inactive results; x = no result shown. Sampled rows, rich in hits. Any-hit rate of the full collection: about 3.1%.

SMILES | HSP90 inh | HSF-1 act | ARNT-TACC3 inh | HIF activator | HSF1 inhib
O=C(c1cc(COc2c(F)cccc2F)on1)N1C[C@H]2CC[C@H]1C2 | -1.0 | 55.5* | -6.1 | 4.5 | 29.0
O=C1CC(c2ccccc2)CC(O)=C1C=Nc1cccc(Cl)c1 (configuration not stated) | 2.1 | 120.4* | 2.6 | -0.4 | 78.8
Cc1noc(C)c1NC(=O)Nc1cccc2c1O[C@H](CN(C)C(=O)Nc1ccc(C(F)(F)F)cc1)[C@H](C)CN([C@@H](C)CO)C2=O | x | x | 1.4 | x | x
COc1ccc(CCCc2nc3ccccc3[nH]2)cc1 | 2.3 | -6.9 | -6.4 | 0.9 | 2.3
CC(C)C(=O)N1CCN(c2ccccc2NC(=O)c2ccc([N+](=O)[O-])o2)CC1 | 6.9 | 79.8* | x | -4.7 | 40.6
C[C@H]1CN([C@@H](C)CO)C(=O)c2cccc(NC(=O)C3CCOCC3)c2O[C@H]1CN(C)Cc1ccc(C(F)(F)F)cc1 | x | x | -4.2 | x | x
O=C(CSc1nnc(Cn2cnc3ccccc32)o1)Nc1cccc2ccccc12 | -2.4 | 51.4* | 1.3 | -0.2 | 12.2
C[C@H](CO)N1C[C@H](C)[C@H](CN(C)S(=O)(=O)c2ccc(F)cc2)Oc2ccc(NC(=O)Nc3cccc4ccccc34)cc2C1=O | x | x | -1.5 | x | x
COC(=O)c1cccc(-c2ccc(C(c3c(C)[nH][nH]c3=O)c3c(C)[nH][nH]c3=O)o2)c1 | 9.4 | 27.9 | 63.7* | 0.0 | 13.0
O=c1[nH]c2ccccc2n2cnnc12 | -0.2 | -86.4 | x | 0.0 | -82.6*
C[C@H](CO)N1C[C@H](C)[C@H](CN(C)C(=O)Nc2ccc3c(c2)OCO3)Oc2c(NS(=O)(=O)c3cccs3)cccc2C1=O | x | x | 4.1 | x | x
O=C(Nc1nc(-c2ccc(Cl)s2)cs1)c1ccco1 | 1.8 | 66.8* | -2.6 | 4.2 | 32.1
O=C(CNC(=O)c1ccccc1Cl)OCC(=O)N1CCc2ccccc21 | -3.6 | 55.0* | 9.0 | 1.9 | 27.2
Oc1ccc(-c2nc3cnccn3c2Nc2ccc3c(c2)OCCO3)cc1 | 0.8 | 63.8* | 3.1 | 0.6 | 53.0
CC(C)NC(=O)Nc1ccc2c(c1)C(=O)N([C@@H](C)CO)C[C@@H](C)[C@H](CN(C)C(=O)C1CCCCC1)OCCCC[C@H](C)O2 | x | x | 45.8* | x | x
C[C@@H]1CN([C@@H](C)CO)C(=O)c2cc(NC(=O)Cc3ccccc3)ccc2O[C@@H](C)CCCCO[C@H]1CN(C)C(=O)c1ccccc1 | x | x | -13.2 | x | x
O=C(CCC(=O)c1cccs1)c1cccs1 | 1.4 | 54.9* | -2.6 | 0.5 | 29.7
C[C@@H](NC(=O)C[C@@H]1CC[C@H](NC(=O)Nc2ccc3c(c2)OCO3)[C@@H](CO)O1)c1ccccc1 | x | x | -5.0 | x | x
COc1cc(C(=O)Oc2c(CN3CCOCC3)cc(Cl)c3cccnc23)cc(OC)c1OC | 0.4 | -37.6 | 70.3* | 0.2 | -23.2
C[C@H]1CN([C@@H](C)CO)C(=O)c2cc(NC(=O)Nc3ccc4c(c3)OCO4)ccc2O[C@H]1CN(C)Cc1ccc2c(c1)OCO2 | x | x | 1.3 | x | x
O=C(C=Cc1ccccc1)c1ccc([N+](=O)[O-])cc1 | x | x | 1.3 | x | x
COc1cccc(NC(=O)COc2ccccc2C(N)=O)c1 | 0.5 | 71.2* | 2.7 | 1.6 | 27.0
Cc1ccc(S(=O)(=O)Nc2cccnc2Oc2ccc(Cl)cc2)cc1 | 4.8 | 3.0 | 3.4 | -0.3 | -3.8
CCN(Cc1ccccc1)C(=O)CCNS(=O)(=O)c1ccc2c(c1)CC(C)N2C(C)=O (configuration not stated) | -5.8 | 24.5 | 1.2 | 69.4* | 16.8
Cc1ccc2[nH]c3c(c2c1)CN(C(C)C)CC3 | 16.3* | -16.6 | 12.1 | 0.7 | -3.2
SMILES | HSP90 inh | HSF-1 act | ARNT-TACC3 inh | HIF activator | HSF1 inhib
Cc1ccc(C(=O)NCCOc2cccc(C)c2)cc1 | -2.8 | 58.7* | 1.5 | 1.1 | 34.3
CC(=O)Nc1ccc(NC(=S)NC(=O)c2cc3ccccc3o2)cc1 | -2.0 | 35.4 | -0.3 | 0.7 | 9.0
O=C(c1ccc(OC2CCN(Cc3ccc(F)cc3)CC2)cc1)N1CCCC1 | -6.5 | -2.4 | x | 52.6* | -4.1
CCOc1ccccc1CN1CCN(S(C)(=O)=O)CC1 | -1.4 | -2.6 | -12.8 | 14.1* | -5.1
C[C@@H]1CCCCO[C@@H](CN(C)C(=O)Nc2ccc(C(F)(F)F)cc2)[C@H](C)CN([C@H](C)CO)C(=O)c2cc(NS(=O)(=O)c3cccs3)ccc2O1 | x | x | -5.9 | x | x
CN(c1ccccc1)c1ccc(/C=C(\CCC(=O)O)c2nc3ccccc3s2)cc1[N+](=O)[O-] | -1.5 | 56.7* | 12.4 | -0.3 | 16.2
C(#Cc1ccccc1)CN1CCN(c2ccccn2)CC1 | 2.3 | -79.5 | -3.4 | 0.8 | -71.6*
COc1ccc(NC(=O)N(C)C[C@@H]2Oc3ccc(NC(=O)CCC(F)(F)F)cc3C(=O)N([C@@H](C)CO)C[C@@H]2C)cc1 | x | x | 0.1 | x | x
Cc1cccc(NC(=O)/C(C#N)=C/c2ccccc2O)n1 | 2.3 | 76.6* | -0.9 | 3.6 | 28.0
CNC(=S)N1N=C(c2ccc(C)cc2)CC1c1ccc(Br)cc1 (configuration not stated) | 3.4 | 17.7 | -6.1 | 0.0 | 6.1
Cc1cc(C)nc(NC(=O)c2ccc3c(c2)OCO3)c1 | 0.8 | 12.1 | x | 1.2 | 19.2
CO[C@H]1CN(C)C(=O)c2ccc(NC(=O)c3ccccc3F)cc2OC[C@@H](C)N(CC2CC2)C[C@@H]1C | x | x | 19.6 | x | x
CCC1Sc2ccc(S(=O)(=O)Nc3ccc(OC)c(OC)c3)cc2NC1=O (configuration not stated) | -5.8 | -1.8 | 3.9 | 0.4 | 0.7
Oc1c(Cl)cc(CN2CCCCC2)c2cccnc12 | 4.1 | 30.5 | 76.6* | 4.4 | 3.8
CCS(=O)(=O)N1CCc2nc(-c3ccccc3)sc2C1 | 11.1 | 62.5* | -9.0 | -16.3 | 30.5
C[C@@H]1CN([C@@H](C)CO)S(=O)(=O)c2ccc(C3=CCCCC3)cc2O[C@@H]1CN(C)Cc1ccccn1 | x | x | 7.9 | x | x
CC1(C)CC(=O)c2ccc(OCc3ccc([N+](=O)[O-])cc3)cc2O1 | -0.9 | 70.4* | 4.1 | 2.8 | 41.0
COC(=O)c1ccc(COc2ccccc2/C=C(\C#N)C(=O)Nc2c(C)cccc2C)cc1 | -1.0 | 147.8* | -5.9 | 1.9 | 126.3
COCC(=O)Nc1ccc2c(c1)C(=O)N(C)[C@@H]1CC[C@@H](CC(=O)NCc3ccccc3F)O[C@@H]1CO2 | x | x | -28.0 | x | x
CC(=O)N/N=C/c1cc(C(C)C)cc(/C=N/NC(C)=O)c1O | -0.9 | -14.0 | 72.3* | -0.3 | 2.3
C[C@@H]1CN([C@@H](C)CO)S(=O)(=O)c2ccc(C#Cc3ccccn3)cc2O[C@H]1CN(C)Cc1ccccc1 | x | x | -10.6 | x | x
Cc1noc(C)c1S(=O)(=O)Nc1ccc2c(c1)C(=O)N([C@H](C)CO)C[C@H](C)[C@H](CN(C)C(=O)Nc1ccc3c(c1)OCO3)O2 | x | x | 2.3 | x | x
CN(C)C(=O)C[C@H]1C[C@@H]2c3cc(NS(=O)(=O)c4ccccc4)ccc3O[C@@H]2[C@H](CO)O1 | x | x | -3.0 | x | x
Cc1cc(S(=O)(=O)ON2C(=O)c3ccccc3C2=O)ccc1F | 0.4 | 3.7 | 4.4 | 37.1* | -7.3
O=C(C[n+]1cccc(C(=O)Nc2ccccc2)c1)c1ccc([N+](=O)[O-])cc1 | 4.3 | 131.8* | x | 1.5 | 59.8
COc1ccc(NC(=O)N(C)C[C@H]2OCCCC[C@H](C)Oc3ccc(NC(=O)c4ccccc4)cc3C(=O)N([C@@H](C)CO)C[C@@H]2C)cc1 | x | x | -5.7 | x | x
Cc1ccc(-c2ccc3c(c2)O[C@@H](CN(C)CC2CCCC2)[C@H](C)CN([C@@H](C)CO)S3(=O)=O)cc1 | x | x | -3.8 | x | x
